± gives the standard deviation of the averaged measurements.

Experiment [1] has as its system DLD1. In words: cell viability (CellTiter-Glo) relative to plate median (fraction of plate median); higher = more viable cells. The following applies: 5 µM; treatment time 24 h; reporter: 7TFP. The method in brief:
(§1)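 After seeding in 384-well plates, colorectal cancer cell lines carrying stable lentiviral TCF/Wnt firefly luciferase reporters (7TFP or TCF4/Wnt) were left 24 h. Library compounds were then added at a final 5 µM for 24 h. A Tecan F500 reader measured firefly luciferase or CellTiterGlo luminescence on parallel plates, with each well normalised to the plate median by webcellHTS2 (additive, no log transformation), and two independent replicates averaged.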
Background: In ATP-based viability assays light output follows the ATP content of the culture.

Experiment [2] concerns HCT116. The description is as above. To be noted: 5 µM; treatment time 24 h; reporter: TCF4/Wnt. The method in brief:
as §1

In experiment [3] the test system is SW480. The experiment is described as above. To be noted: 5 µM; treatment time 24 h; reporter: 7TFP. The method in brief:
as §1

For experiment [4], the system named is DLD1. Put plainly: TCF/Wnt firefly luciferase reporter signal relative to plate median (fraction of plate median); higher = higher Wnt reporter signal. The following applies: 5 µM; treatment time 24 h; reporter: 7TFP. A digest of the protocol: as §1
For orientation: Reporter assays use an easily measured gene product as a stand-in for the process of interest.

For experiment [5], the system named is SW480. The experiment is described as above. The following applies: 5 µM; treatment time 24 h; reporter: 7TFP. The method in brief: as §1

On to `NCCC(=O)N[C@@H](Cc1c[nH]cn1)C(=O)O`, for which the cell viability in experiment [1] worked out at 1.08 ± 0.064; in experiment [2], 1.04 ± 0.021; in experiment [3], 1.01 ± 0.016. The entries for the “TCF/Wnt firefly luciferase reporter signal” value in experiment [4] and in experiment [5] were 1.24 ± 0.092 and 1.17 ± 0.11, respectively.

Consider `Cc1ccccc1OCC(O)CO` (stereo not given), for which the values for the cell viability in experiment [1], in experiment [2] and in experiment [3] were 0.958 ± 0.042, 0.983 ± 0.0099 and 0.999 ± 0.03, respectively. Further, the “TCF/Wnt firefly luciferase reporter signal” value in experiment [4] came to 1.02 ± 0.15; in experiment [5] it was 1.04 ± 0.014.

For the compound `COc1ccc([C@H]2COc3c(ccc(O)c3OC)C2)c(OC)c1O`, the cell viability was 1.01 ± 0.038 in experiment [1], 0.95 ± 0.052 in experiment [2] and 1.03 ± 0.014 in experiment [3]. In addition, the “TCF/Wnt firefly luciferase reporter signal” value in experiment [4] is 0.987 ± 0.13; in experiment [5], 0.878 ± 0.069.

As for `Clc1ccccc1CN1CCc2sccc2C1`, the cell viability in experiment [1] worked out at 0.988 ± 0.013; in experiment [2], 1.07 ± 0.05; in experiment [3] it was 1 ± 0.057. The figures for the “TCF/Wnt firefly luciferase reporter signal” value in experiment [4] and in experiment [5] were 0.934 ± 0.036 and 1.01 ± 0.071, respectively.

In the case of `CC(=O)O[C@H]1C[C@@H](OC(C)=O)C(C)(C)C2CC(=O)[C@]3(C)C(CC[C@@]4(C)[C@H](C(=O)O)OC(=O)C5OC543)[C@]21C` (stereo not given in full), the cell viability in experiment [1] stood at 0.985 ± 0.093; in experiment [2], 0.922 ± 0.028; in experiment [3] it was 1.01 ± 0.032. In addition, the “TCF/Wnt firefly luciferase reporter signal” value in experiment [4] came out at 0.826 ± 0.027; in experiment [5] it was 0.95 ± 0.21.

Turning to `NCCCC[C@H](N[C@@H](CCc1ccccc1)C(=O)O)C(=O)N1CCC[C@H]1C(=O)O`, the cell viability was found to be 1.03 ± 0.05 in experiment [1], 1.01 ± 0.07 in experiment [2] and 1.003 ± 0.0099 in experiment [3]. Moreover, the entries for the “TCF/Wnt firefly luciferase reporter signal” value in experiment [4] and in experiment [5] were 0.9065 ± 0.00071 and 0.827 ± 0.069, respectively.

Turning to `N[C@@H]1CONC1=O`, the cell viability in experiment [1] was 1.04 ± 0.11; in experiment [2] it was 1.05 ± 0.035; in experiment [3] it was 1.04 ± 0.061. Further, the “TCF/Wnt firefly luciferase reporter signal” value in experiment [4] turned out to be 1.05 ± 0.028; in experiment [5] it was 0.969 ± 0.21.

With `C=C(C)[C@@H]1CC=C(CO)CC1`, the cell viability in experiment [1] is 0.968 ± 0.1; in experiment [2], 0.972 ± 0.12; in experiment [3], 0.996 ± 0.0042. Besides, the “TCF/Wnt firefly luciferase reporter signal” value was 0.952 ± 0.016 in experiment [4] and 0.972 ± 0.054 in experiment [5].

In the case of `COC(=O)C[C@H]1C(C)(C)C2(O)OC34CC2C(=O)[C@]1(C)C3CC[C@]1(C)C4=CC(=O)O[C@H]1c1ccoc1` (stereo partly drawn) [8beta-HYDROXYCARAPIN, 3,8-HEMIACETAL], the results for the cell viability in experiment [1], in experiment [2] and in experiment [3] were 1.02 ± 0.014, 1.07 ± 0.11 and 0.9895 ± 0.0092, respectively. Besides, the “TCF/Wnt firefly luciferase reporter signal” value in experiment [4] came out at 0.866 ± 0.067; in experiment [5], 0.816 ± 0.019.

In the case of `NCCCC(=O)O` [gamma-AMINOBUTYRIC ACID], the cell viability in experiment [1] is 1.02 ± 0.046; in experiment [2], 1.02 ± 0.11; in experiment [3] it was 1.04 ± 0.05. In addition, the “TCF/Wnt firefly luciferase reporter signal” value was found to be 1.06 ± 0.093 in experiment [4] and 0.89 ± 0.24 in experiment [5].

As to `CC(=O)C12OC(C)(c3ccccc3)OC1CC1C3CCC4=CC(=O)CCC4(C)C3CCC12C` (stereo not given), the cell viability in experiment [1] came to 0.963 ± 0.039; in experiment [2], 0.987 ± 0.033; in experiment [3], 0.976 ± 0.035. The “TCF/Wnt firefly luciferase reporter signal” value in experiment [4] is 0.977 ± 0.061; in experiment [5] it was 0.939 ± 0.067.

In the case of `CCCCCCCCCCCCCCCCOP(=O)([O-])OCC[N+](C)(C)C`, the cell viability turned out to be 1.04 ± 0.035 in experiment [1], 0.984 ± 0.0099 in experiment [2] and 0.969 ± 0.035 in experiment [3]. Besides, the figures for the “TCF/Wnt firefly luciferase reporter signal” value in experiment [4] and in experiment [5] were 1.07 ± 0.16 and 1.04 ± 0.05, respectively.

For `CC(=O)O[C@H]1C[C@@H](OC(C)=O)C(C)(C)C2CC(=O)[C@]3(C)C(CC[C@@]4(C)[C@H](c5ccoc5)OC(=O)[C@H]5O[C@]543)[C@]21C` (stereo not given in full), the cell viability in experiment [1] amounted to 0.983 ± 0.0099; in experiment [2], 0.998 ± 0.046; in experiment [3], 1.02 ± 0.076. The entries for the “TCF/Wnt firefly luciferase reporter signal” value in experiment [4] and in experiment [5] were 1.06 ± 0.11 and 1.03 ± 0.028, respectively.

Consider `CC(=O)[C@H]1CC[C@H]2[C@@H]3C[C@H](C)C4=CC(=O)CC[C@]4(C)[C@H]3[C@@H](O)C[C@]12C`, for which the cell viability came out at 0.979 ± 0.12 in experiment [1], 0.981 ± 0.042 in experiment [2] and 0.958 ± 0.029 in experiment [3]. For the same compound, the results for the “TCF/Wnt firefly luciferase reporter signal” value in experiment [4] and in experiment [5] were 1.01 ± 0.069 and 1 ± 0.022, respectively.

Values taken from the supplement of paper PMC6522484.
